Experiment [1] addresses Tyrosine-protein kinase Fer (Homo sapiens) (UniProt P16591). The note with it: at 10 µM.
Experiment [2] concerns the target Tyrosine-protein kinase Fes/Fps (Homo sapiens) (UniProt P07332). The note with it: at 1 µM.
The target is the same in experiment [3]. The note with it: at 10 µM.
Experiment [4] concerns the target Tyrosine-protein kinase Fgr (Homo sapiens) (UniProt P09769). The note with it: at 1 µM.
For experiment [5] the target is unchanged. As to conditions: at 10 µM.
The target of experiment [6] is Receptor-type tyrosine-protein kinase FLT3 (Homo sapiens) (UniProt P36888). The note with it: at 1 µM.
Chain of Receptor-type tyrosine-protein kinase FLT3 (Homo sapiens) (P36888 whole entry): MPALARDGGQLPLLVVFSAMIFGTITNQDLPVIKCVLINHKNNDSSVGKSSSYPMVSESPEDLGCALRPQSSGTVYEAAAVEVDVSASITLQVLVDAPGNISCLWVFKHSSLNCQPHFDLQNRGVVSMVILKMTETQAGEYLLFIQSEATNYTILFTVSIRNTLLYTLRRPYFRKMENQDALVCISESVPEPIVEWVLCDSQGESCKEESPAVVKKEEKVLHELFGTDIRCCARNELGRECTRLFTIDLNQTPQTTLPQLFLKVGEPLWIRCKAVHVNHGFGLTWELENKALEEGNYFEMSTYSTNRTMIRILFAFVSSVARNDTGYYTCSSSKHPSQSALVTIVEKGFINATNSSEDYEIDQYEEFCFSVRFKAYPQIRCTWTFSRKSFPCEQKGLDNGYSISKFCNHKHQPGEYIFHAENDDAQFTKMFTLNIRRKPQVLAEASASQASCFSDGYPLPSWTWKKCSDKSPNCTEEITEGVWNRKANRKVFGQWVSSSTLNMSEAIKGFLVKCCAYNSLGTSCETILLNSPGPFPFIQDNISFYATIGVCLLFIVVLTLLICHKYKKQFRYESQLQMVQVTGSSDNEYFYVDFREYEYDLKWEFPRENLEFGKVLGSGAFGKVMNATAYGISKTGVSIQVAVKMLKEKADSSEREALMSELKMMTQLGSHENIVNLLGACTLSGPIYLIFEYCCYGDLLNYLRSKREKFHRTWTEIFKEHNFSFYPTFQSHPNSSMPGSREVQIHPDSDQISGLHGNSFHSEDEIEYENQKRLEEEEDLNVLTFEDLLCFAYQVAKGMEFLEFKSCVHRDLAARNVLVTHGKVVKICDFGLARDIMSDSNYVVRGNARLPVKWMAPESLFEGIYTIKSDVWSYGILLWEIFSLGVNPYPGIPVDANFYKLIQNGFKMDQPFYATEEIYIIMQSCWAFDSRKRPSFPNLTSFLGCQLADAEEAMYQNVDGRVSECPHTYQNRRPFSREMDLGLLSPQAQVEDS
Experiment [7] shares this target. The note with it: at 10 µM.
Experiment [8] addresses Vascular endothelial growth factor receptor 3 (Homo sapiens) (UniProt P35916). As to conditions: at 1 µM.
Experiment [9] has the same target. The note with it: at 10 µM.
For experiment [10], the target named is Macrophage colony-stimulating factor 1 receptor (Homo sapiens) (UniProt P07333). The note with it: at 1 µM.
Chain of Macrophage colony-stimulating factor 1 receptor (Homo sapiens) (P07333 whole entry): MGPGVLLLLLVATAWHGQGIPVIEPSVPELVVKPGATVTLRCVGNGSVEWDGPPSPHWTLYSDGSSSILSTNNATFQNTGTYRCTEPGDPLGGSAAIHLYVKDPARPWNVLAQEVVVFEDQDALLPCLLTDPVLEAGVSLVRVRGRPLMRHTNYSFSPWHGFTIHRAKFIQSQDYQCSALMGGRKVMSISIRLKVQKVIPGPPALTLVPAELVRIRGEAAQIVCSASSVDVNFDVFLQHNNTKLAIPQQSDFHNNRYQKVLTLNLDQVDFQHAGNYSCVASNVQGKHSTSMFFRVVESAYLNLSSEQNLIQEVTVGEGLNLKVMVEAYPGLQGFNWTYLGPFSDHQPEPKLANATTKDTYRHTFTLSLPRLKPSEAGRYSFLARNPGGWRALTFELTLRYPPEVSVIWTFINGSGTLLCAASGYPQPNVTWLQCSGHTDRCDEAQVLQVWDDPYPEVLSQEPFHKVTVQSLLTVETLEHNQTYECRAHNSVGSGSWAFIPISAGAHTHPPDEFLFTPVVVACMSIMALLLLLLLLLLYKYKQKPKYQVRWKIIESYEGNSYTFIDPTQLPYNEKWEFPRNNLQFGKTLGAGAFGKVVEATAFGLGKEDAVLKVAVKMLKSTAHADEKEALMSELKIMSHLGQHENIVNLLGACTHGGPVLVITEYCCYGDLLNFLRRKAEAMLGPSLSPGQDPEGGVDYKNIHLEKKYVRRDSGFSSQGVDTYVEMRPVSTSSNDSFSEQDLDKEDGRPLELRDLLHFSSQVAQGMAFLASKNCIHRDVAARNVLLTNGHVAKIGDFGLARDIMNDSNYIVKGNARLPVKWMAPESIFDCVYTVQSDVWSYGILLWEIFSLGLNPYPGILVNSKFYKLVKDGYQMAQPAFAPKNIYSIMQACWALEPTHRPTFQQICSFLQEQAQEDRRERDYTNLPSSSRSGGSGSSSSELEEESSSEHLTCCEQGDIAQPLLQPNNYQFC
Experiment [11] has the same target. As to conditions: at 10 µM.
The target of experiment [12] is Tyrosine-protein kinase Fyn (Homo sapiens) (UniProt P06241). As to conditions: at 1 µM.
Chain of Tyrosine-protein kinase Fyn (Homo sapiens) (P06241 2-537 limits assumed): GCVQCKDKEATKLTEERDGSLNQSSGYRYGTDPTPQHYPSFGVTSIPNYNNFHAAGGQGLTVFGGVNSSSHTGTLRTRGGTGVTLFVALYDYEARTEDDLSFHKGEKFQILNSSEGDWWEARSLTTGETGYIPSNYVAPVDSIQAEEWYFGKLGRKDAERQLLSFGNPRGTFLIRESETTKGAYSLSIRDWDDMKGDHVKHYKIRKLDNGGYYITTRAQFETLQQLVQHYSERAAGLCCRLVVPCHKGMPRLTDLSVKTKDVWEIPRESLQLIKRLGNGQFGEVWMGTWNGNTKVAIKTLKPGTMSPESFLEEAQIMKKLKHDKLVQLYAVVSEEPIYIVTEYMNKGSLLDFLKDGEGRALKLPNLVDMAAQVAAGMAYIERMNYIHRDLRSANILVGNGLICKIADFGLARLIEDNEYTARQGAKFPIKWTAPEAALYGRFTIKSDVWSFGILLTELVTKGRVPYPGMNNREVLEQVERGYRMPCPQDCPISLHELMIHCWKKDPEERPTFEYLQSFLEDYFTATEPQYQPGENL
The target is the same in experiment [13]. As to conditions: at 10 µM.
Experiment [14] has as its target G protein-coupled receptor kinase 5 (Homo sapiens) (UniProt P34947). As to conditions: at 10 µM.
The target of experiment [15] is G protein-coupled receptor kinase 6 (Homo sapiens) (UniProt P43250). The note with it: at 10 µM.
Chain of G protein-coupled receptor kinase 6 (Homo sapiens) (P43250 whole entry, looked up): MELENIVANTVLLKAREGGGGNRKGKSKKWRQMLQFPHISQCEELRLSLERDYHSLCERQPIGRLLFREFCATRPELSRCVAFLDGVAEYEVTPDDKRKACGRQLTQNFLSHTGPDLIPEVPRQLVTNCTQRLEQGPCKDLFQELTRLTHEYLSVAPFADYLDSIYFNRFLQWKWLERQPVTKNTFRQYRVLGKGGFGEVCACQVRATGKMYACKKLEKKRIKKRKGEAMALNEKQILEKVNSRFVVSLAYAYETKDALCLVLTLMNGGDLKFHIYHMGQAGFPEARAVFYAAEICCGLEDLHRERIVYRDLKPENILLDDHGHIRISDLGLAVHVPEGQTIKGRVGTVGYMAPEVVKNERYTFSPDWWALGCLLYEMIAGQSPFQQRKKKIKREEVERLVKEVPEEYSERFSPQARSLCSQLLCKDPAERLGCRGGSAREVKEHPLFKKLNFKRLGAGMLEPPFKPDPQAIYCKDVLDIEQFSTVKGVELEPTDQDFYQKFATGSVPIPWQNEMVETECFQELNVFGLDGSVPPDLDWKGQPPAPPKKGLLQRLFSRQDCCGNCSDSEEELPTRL
Experiment [16] addresses T1, Rhodopsin kinase GRK7 (Homo sapiens) (UniProt Q8WTQ7).
T1 sequence (whole entry): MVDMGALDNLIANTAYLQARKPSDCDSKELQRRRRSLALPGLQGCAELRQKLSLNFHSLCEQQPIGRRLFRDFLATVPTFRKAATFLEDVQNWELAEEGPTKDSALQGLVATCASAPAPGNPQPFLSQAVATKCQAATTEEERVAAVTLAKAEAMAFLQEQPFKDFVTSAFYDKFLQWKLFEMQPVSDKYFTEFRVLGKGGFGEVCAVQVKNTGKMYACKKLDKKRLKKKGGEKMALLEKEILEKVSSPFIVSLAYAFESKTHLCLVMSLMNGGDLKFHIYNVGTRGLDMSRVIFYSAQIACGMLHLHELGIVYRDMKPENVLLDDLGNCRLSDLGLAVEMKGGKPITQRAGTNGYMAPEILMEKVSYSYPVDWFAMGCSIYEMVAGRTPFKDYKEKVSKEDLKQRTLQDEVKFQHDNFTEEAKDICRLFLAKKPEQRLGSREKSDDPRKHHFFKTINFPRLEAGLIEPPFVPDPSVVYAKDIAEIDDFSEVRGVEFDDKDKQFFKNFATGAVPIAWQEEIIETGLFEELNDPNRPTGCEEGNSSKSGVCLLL
The note with it: at 1 µM.

For experiment [17], the target named is Vascular endothelial growth factor receptor 1 (Homo sapiens) (UniProt P17948). The note with it: at 1 µM.
Chain of Vascular endothelial growth factor receptor 1 (Homo sapiens) (P17948 whole entry): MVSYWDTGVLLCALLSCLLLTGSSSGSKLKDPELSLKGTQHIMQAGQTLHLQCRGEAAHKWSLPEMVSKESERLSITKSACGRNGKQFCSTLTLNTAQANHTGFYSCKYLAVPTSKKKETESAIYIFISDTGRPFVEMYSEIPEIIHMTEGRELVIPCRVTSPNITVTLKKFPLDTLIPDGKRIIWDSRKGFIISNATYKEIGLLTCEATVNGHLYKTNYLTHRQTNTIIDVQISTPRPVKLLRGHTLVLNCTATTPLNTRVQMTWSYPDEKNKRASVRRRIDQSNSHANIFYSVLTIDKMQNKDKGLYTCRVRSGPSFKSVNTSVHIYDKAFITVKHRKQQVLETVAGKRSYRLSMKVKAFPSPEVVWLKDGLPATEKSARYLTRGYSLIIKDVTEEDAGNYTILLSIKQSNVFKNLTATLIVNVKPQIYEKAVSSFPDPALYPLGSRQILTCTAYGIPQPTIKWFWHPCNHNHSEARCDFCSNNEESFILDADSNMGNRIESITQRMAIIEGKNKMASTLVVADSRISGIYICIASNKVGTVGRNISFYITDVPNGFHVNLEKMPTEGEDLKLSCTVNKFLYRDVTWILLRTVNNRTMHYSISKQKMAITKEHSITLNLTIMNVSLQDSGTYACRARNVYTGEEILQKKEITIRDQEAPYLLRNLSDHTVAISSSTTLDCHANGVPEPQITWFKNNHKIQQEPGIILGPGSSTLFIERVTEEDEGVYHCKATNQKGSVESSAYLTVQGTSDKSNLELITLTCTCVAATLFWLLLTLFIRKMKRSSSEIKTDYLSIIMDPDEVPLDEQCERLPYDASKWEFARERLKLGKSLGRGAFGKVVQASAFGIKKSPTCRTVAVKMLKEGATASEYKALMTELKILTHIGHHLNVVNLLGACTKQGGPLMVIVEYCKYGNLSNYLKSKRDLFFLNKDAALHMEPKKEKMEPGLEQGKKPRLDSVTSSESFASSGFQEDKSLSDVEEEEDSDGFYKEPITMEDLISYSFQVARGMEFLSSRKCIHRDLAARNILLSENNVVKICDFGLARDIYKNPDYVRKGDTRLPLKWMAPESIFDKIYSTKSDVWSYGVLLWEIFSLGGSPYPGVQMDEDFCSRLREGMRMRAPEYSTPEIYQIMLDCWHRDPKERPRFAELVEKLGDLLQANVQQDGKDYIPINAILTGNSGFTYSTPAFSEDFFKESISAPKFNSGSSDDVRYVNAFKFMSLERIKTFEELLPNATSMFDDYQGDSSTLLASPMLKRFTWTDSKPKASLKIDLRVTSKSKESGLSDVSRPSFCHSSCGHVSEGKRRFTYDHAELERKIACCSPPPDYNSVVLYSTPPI
The target is the same in experiment [18]. As to conditions: at 10 µM.
Experiment [19] addresses T2, Mitogen-activated protein kinase kinase kinase kinase 2 (Homo sapiens) (UniProt Q12851).
T2 sequence (whole entry): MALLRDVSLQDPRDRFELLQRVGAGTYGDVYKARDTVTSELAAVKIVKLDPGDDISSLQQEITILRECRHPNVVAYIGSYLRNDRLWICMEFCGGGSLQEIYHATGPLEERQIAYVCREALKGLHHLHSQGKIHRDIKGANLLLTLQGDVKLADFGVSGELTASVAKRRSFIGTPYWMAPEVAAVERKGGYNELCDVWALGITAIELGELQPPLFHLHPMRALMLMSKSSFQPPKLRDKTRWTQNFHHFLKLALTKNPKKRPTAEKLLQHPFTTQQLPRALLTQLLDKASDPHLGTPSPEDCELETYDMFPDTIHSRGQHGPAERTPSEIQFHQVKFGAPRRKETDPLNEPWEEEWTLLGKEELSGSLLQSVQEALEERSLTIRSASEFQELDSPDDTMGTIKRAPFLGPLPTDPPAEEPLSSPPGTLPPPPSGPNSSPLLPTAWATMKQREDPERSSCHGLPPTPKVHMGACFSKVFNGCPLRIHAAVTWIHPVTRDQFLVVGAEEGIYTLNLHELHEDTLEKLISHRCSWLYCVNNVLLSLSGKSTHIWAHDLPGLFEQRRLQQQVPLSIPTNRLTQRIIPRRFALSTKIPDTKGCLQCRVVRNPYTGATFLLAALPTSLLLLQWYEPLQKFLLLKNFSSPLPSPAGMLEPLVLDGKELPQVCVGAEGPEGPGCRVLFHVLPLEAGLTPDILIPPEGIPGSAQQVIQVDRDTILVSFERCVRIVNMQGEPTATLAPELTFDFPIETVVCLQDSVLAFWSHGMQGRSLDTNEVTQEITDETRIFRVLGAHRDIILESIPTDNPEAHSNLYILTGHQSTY
The note with it: at 1 µM.

Experiment [20] concerns the target T2, Mitogen-activated protein kinase kinase kinase kinase 2 (Homo sapiens). As to conditions: at 10 µM.

The results in this text go back to ChEMBL document CHEMBL2218924, “A broad activity screen in support of a chemogenomic map for kinase signalling research and drug discovery” (Biochem J, 2013).

Chain of Tyrosine-protein kinase Fgr (Homo sapiens) (P09769 2-529 limits assumed): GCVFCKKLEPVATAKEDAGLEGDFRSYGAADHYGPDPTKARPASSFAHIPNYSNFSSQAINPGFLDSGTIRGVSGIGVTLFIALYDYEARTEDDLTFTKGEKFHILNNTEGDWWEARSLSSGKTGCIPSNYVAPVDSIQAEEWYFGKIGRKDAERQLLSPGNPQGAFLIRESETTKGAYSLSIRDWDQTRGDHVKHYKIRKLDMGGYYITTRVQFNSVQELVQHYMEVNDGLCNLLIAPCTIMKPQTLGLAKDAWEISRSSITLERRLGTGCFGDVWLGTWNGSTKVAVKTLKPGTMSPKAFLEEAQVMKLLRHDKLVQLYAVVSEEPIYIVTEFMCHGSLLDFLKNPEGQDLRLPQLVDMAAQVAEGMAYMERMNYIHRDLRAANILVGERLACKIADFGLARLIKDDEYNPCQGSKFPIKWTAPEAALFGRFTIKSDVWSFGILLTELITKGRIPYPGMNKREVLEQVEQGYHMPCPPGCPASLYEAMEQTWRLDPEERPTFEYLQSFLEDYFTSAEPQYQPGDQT

As for `CC(C)[C@H](CO)Nc1nc(Nc2cc(N)cc(Cl)c2)c2ncn(C(C)C)c2n1`, the residual activity in [1] stood at 23%; in experiment [2], 57%; in [3] it was 12%; in [4], 33%; in experiment [5] it was 3%; in experiment [6], 12%. Moreover, the residual activity in [7] came to 2%; in [8] it was 11%; in experiment [9] it was 3%; in experiment [10], 55%; in experiment [11], 21%; in [12], 9%. Moreover, the residual activity turned out to be 0% in experiment [13], 44% in experiment [14], 40% in experiment [15] and 58% in experiment [16].
On to `O=C(c1cc2cc(O)ccc2[nH]1)c1cc2cc(O)ccc2[nH]1`, for which the residual activity in [1] was found to be 55%; in experiment [3] it was 28%; in [4] it was 5%; in experiment [5], 2%; in [17], 20%; in experiment [18], 2%. In addition, the residual activity in experiment [6] came out at 0%; in experiment [7] it was 0%; in experiment [8], 4%; in [9], 1%; in [10] it was 54%; in [11], 10%. In addition, the residual activity turned out to be 7% in experiment [12]; 1% in [13]; 24% in experiment [19]; 4% in [20]; 82% in experiment [14]; 78% in [15]. For the same molecule, the residual activity in experiment [16] worked out at 75%.
For `CC(C)c1nn(-c2c(Cl)cccc2Cl)c2nc(Cc3ccc(OCCO)cc3)[nH]c(=O)c12`, the residual activity in [1] came out at 95%; in experiment [2], 109%; in experiment [3], 97%; in experiment [5], 95%; in [17] it was 90%; in [18], 82%. The residual activity was 81% in experiment [6]; 81% in experiment [7]; 84% in experiment [8]; 56% in experiment [9]; 62% in experiment [10]; 51% in experiment [11]. In addition, the residual activity in [12] came to 67%; in experiment [13], 74%; in [19], 99%; in experiment [20], 70%; in [14], 78%; in experiment [15] it was 86%. The residual activity in experiment [16] was determined as 93%.
In the case of `O=C1NC(=O)C(c2c[nH]c3ccccc23)=C1c1c[nH]c2ccccc12`, the residual activity came to 52% in [1]; 48% in experiment [3]; 98% in experiment [4]; 60% in [5]; 4% in experiment [17]; 1% in [18]. In addition, the residual activity in [6] turned out to be 19%; in [7], 1%; in experiment [8], 2%; in experiment [9] it was 1%; in [10], 82%; in experiment [11], 32%. The residual activity in experiment [12] is 83%; in experiment [13] it was 29%; in experiment [19], 80%; in experiment [20], 19%; in experiment [15], 68%; in [16], 78%.
As for `NCCNc1ncc(C(N)=O)c(Nc2cccc(C(F)(F)F)c2)n1`, the residual activity in experiment [1] was 47%; in experiment [2], 32%; in [3], 3%; in [4] it was 30%; in [5], 6%; in experiment [6], 50%. The residual activity in experiment [7] came to 5%; in [9] it was 48%; in experiment [10] it was 57%; in experiment [11] it was 4%; in [19] it was 13%; in [20], 0%. In addition, the results for the residual activity in experiment [14] and in experiment [15] were 79% and 73%, respectively.
Consider `O=C(O)/C=C/c1cc(Br)c(Br)c(Br)c1Br`, for which the residual activity in [1] came to 107%; in [2] it was 97%; in experiment [3] it was 74%; in experiment [4], 104%; in experiment [5], 103%; in experiment [17], 92%. Moreover, the residual activity was 67% in [18]; 72% in experiment [6]; 27% in experiment [7]; 79% in experiment [8]; 27% in experiment [9]; 79% in experiment [10]. In addition, the residual activity in experiment [11] was found to be 62%; in [12] it was 89%; in experiment [13], 88%; in [19] it was 100%; in [20] it was 72%; in [14] it was 91%. For the same molecule, the residual activity in [15] came out at 84%; in experiment [16], 105%.
In the case of `O=C1Nc2ccccc2/C1=C\c1c(Cl)[nH]c2ccccc12`, the residual activity amounted to 67% in [1]; 99% in [2]; 78% in experiment [3]; 64% in experiment [5]; 38% in [18]; 55% in experiment [7]. Also, the residual activity in [8] was 64%; in experiment [9], 8%; in [10] it was 79%; in experiment [11] it was 27%; in [12], 81%; in [13], 59%. Also, the residual activity amounted to 69% in experiment [20] and 99% in [16].
